The text below walks through data of PubChem BioAssay (Tox21).

The structures appear in SMILES notation. Records with an inconclusive call do not appear. Entries that show only a call come without a potency. The source made the active and inactive calls. Calls come from the whole dose curve; as a rule, active = well fitted cell-killing curve with a large enough effect in the repeat runs; inconclusive = weak or mixed curves, or effect the other way; inactive = flat fitted curve, though single readings scatter.
Potency is the fitted concentration of half-maximal effect.

The assay in a line: cAMP Responsive Elements (CRE) small molecule agonists, cell-based qHTS assay: qHTS cell viability counter screen (AID 2060914). Note: nearly all actives have a fitted effect of over 50% in size. As to conditions: CRE-bla HEK293T viability, CellTiter-Glo luminescence, 5 h; series mostly up to 92.4 µM. In a few lines:
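Luminescence read-out (CellTiter-Glo, 30 min RT) of ATP-based viability in CRE-bla HEK 293T cells, run in the same wells as the β-lactamase reporter assay after 3 h compound treatment at 37 °C.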
Take `CC(O)(c1ccc(Cl)cc1)c1ccc(Cl)cc1`: the Potency entry is “inactive”.
The value for `COc1cc(NS(=O)(=O)c2ccc(N)cc2)ncn1` was “inactive”; that for `CC(=O)C1C(=O)C=C(C)OC1=O` (stereo not given) was “inactive”; that for `C[C@]12CC[C@@H]3c4ccc(O)cc4CC[C@H]3[C@@H]1CC[C@@H]2OC(=O)CCC1CCCC1` was “inactive”.
The value for `CCc1cc(C(C)(C)C)c(O)c(C(C)(C)C)c1` was “inactive”; that for `CC(=O)[C@@]1(O)CC[C@H]2[C@@H]3C[C@H](C)C4=CC(=O)C=C[C@]4(C)[C@@]3(F)[C@@H](O)C[C@@]21C` was “inactive”.
For `COc1cc(/C=C/c2ccccc2)oc(=O)c1`, the Potency entry was “inactive”.
Under `CC[N+](CC)(CC)CCOc1cccc(OCC[N+](CC)(CC)CC)c1OCC[N+](CC)(CC)CC` stands “inactive”; under `C=C[Si]1(C)O[Si](C)(C=C)O[Si](C)(C=C)O[Si](C)(C=C)O1` (stereo not given), “inactive”; under `O=C(O)CO`, “inactive”.
On to `Brc1cc(Br)c(Oc2cc(Br)c(Br)cc2Br)cc1Br`, for which the Potency entry was “inactive”.
Under `Cc1cccc(C)c1OCC(C)N` (stereo not given) stands “inactive”; under `CCCCOCCOCCOC(=O)CCCCC(=O)OCCOCCOCCCC`, “inactive”.
The value for `CC1=CC(=O)CC(C)(C)C1(O)/C=C/C(C)=C\C(=O)O` (stereo not given) was “inactive”.
Under `CCCCCCCCCCCCCCCC[N+](C)(C)CCN(Cc1ccc(OC)cc1)c1ncccn1` stands 26.6 µM (active); under `COc1cc(C(=S)N2CCOCC2)ccc1O`, “inactive”.
For the compound `COc1ccc(-c2cc(=S)ss2)cc1`, the Potency entry was “inactive”.
Consider `O=S(=O)(O)c1ccc(N=Nc2c(O)ccc3ccccc23)cc1`, for which the Potency entry is “inactive”.
Consider `COC(=O)C1=C(C)NC(C)=C(C(=O)OC(C)(C)CN(C)CCC(c2ccccc2)c2ccccc2)C1c1cccc([N+](=O)[O-])c1` (stereo not given), for which the Potency result is “inactive”.
For the compound `CCOC(=O)OCC`, the Potency entry was “inactive”.
The value for `Cc1nccn1-c1ccc(Sc2cccc(C3(C(N)=O)CCOCC3)c2)cc1` was “inactive”; that for `CO[Si](OC)(OC)OC` was “inactive”.
Under `Cn1ccnc1` stands “inactive”; under `O=C(O)c1ccc(O)cc1`, “inactive”.
The value for `O=[N+]([O-])c1ccc(O/N=C/c2cc(Br)c(O)c(Br)c2)c([N+](=O)[O-])c1` was “inactive”.
Turning to `CC1(C)CCC[C@]2(C)[C@H]3CC(=O)O[C@]3(C)CC[C@@H]12`, the Potency entry was “inactive”.
The value for `NC(=O)C1(N2CCCCC2)CCN(CCCN2c3ccccc3CCc3ccc(Cl)cc32)CC1` was “inactive”; that for `CC(C)(C)CC(C)(C)c1ccc(O)c(-n2nc3ccccc3n2)c1` was 9.69 µM (active).
As to `CC(C)C[C@@H]1[C@H](c2ccccc2)OC(=O)N1CCCN1CCCCCC1`, the Potency result was “inactive”.
Under `COc1cc(C)ccc1C(C)C` stands “inactive”; under `O=c1c2ccccc2nnn1CCl`, “inactive”.
Under `CCN1CCCC1CNC(=O)c1cc(S(=O)(=O)CC)c(N)cc1OC` (stereo not given) stands “inactive”; under `C=CCOC(=O)CCC1CCCCC1`, “inactive”; under `O=C1Nc2ccccc2C1=O`, “inactive”.
Under `C=CC(=O)OCCCCCCCC` stands “inactive”; under `Clc1ccc2nsnc2c1NC1=NCCN1`, “inactive”; under `CCN1CCN(C(=O)N[C@@H](C(=O)N[C@@H]2C(=O)N3C(C(=O)O)=C(CSc4nnnn4C)CS[C@H]23)c2ccc(O)cc2)C(=O)C1=O`, “inactive”.
As to `NS(=O)(=O)c1ccccc1Cl`, the Potency entry is “inactive”.
As to `CCCCCCCC(=O)Oc1c(Br)cc(C#N)cc1Br`, the Potency result was “inactive”.
Under `CC(=O)[C@H]1CC[C@H]2[C@@H]3C[C@H](C)C4=CC(=O)CC[C@]4(C)[C@H]3[C@@H](O)C[C@]12C` stands “inactive”.
